Measurements reported in ChEMBL document CHEMBL3988442, “University of Dundee, Small-Polar-MMV Screening Library” (2021).
About 950 (1.4%) of roughly 69,000 compounds showed an effect of 50% or more. The entries come from a sample that favours strong results as a whole.

Test system: Mycobacterium tuberculosis
Assay: Cornell M. t heat shock assay; further: in the data most compounds retested in dose-response had high values
Assay type: functional, organism-based
Design: dose or concentration left out as unconfirmed

Row | SMILES | Percent Effect
1 | NC1(c2nc(-c3ccccc3)cc(=O)[nH]2)CCCCC1 | 0.6123%
2 | Fc1ccc(CN2C[C@@H](OCc3ccccn3)[C@H]3COC[C@H]32)cc1.O=C(O)C(F)(F)F.O=C(O)C(F)(F)F | 25.12%
3 | Cc1ccc(CNC(c2cccc(F)c2)c2nccn2C)o1.Cl (configuration not stated) | 79.6%
4 | COC(=O)c1cccc(S(=O)(=O)Nc2ncc(C)s2)c1 | 1.16%
5 | O=C(CC1CC1)N1C[C@@H]2CCN(c3cnccn3)C[C@@H]2C1.O=C(O)C(F)(F)F | -16.38%
6 | O=C(O)C(F)(F)F.O=C(c1cnccn1)N1CC2(CCN(Cc3ccsc3)C2)C1 | -14.16%
7 | O=C(N[C@@H]1CN(Cc2ccoc2)[C@@H]2CCCO[C@@H]21)C1CC1.O=C(O)C(F)(F)F | -3.228%
8 | Cc1nccc(CN2CC[C@H](Oc3cccc(F)c3)[C@@](C)(O)C2)n1 | -10.08%
9 | CC(Cn1cccn1)NCc1csc(Cc2ccccc2)n1 (configuration not stated) | 103.2%
10 | O=C(c1ccc(-c2cccc3c2CCNC3)o1)N1CCCC1 | 54.8%
11 | Cc1noc(CNc2c(N3CCCC3)cccc2N2CCCC2)n1 | 25.1%
12 | CC(C)N(C)Cc1cnc2n1CCN(C(=O)NC1CCCC1)C2.O=C(O)C(F)(F)F | 7.687%
13 | Fc1ccc(-c2n[nH]cc2CNCCn2cccn2)cc1 | 11.69%
14 | O=C(CN1CCCC1Cn1cncn1)Nc1nccs1 (configuration not stated) | 4.576%
15 | O=C(O)C(F)(F)F.O=C(O)C(F)(F)F.c1cncc(N2CCOCC3(CCCN(Cc4cccs4)C3)C2)c1 (configuration not stated) | -22.26%
16 | Cc1cs/c(=N/C(=O)c2csc(NCC(C)C)n2)[nH]1 | 102.2%
17 | O=C(O)C(F)(F)F.O=C(O)C(F)(F)F.c1ccc(N2CCC3(COCCN(Cc4cccs4)C3)C2)nc1 (configuration not stated) | 0.5206%
18 | CC(C)Cc1cc(C(=O)NCC2CCCN(Cc3ccco3)C2)on1 (configuration not stated) | 16.01%
19 | O=C1C[C@H]2CC[C@@H](CN1)N2C1CCOCC1 | -8.619%

Row | SMILES | Percent Effect
20 | CCc1noc(CS(=O)(=O)Cc2ccccc2Cl)n1 | 95.51%
21 | Cl.c1cc(CNCc2cccc3c2OCCCO3)cc(Cn2cncn2)c1 | -3.738%
22 | c1ccc2sc(N3CCN(c4ncnc5c4CCC5)CC3)nc2c1 | -9.42%
23 | CC(=O)c1ccc(NC(=O)NC(C(=O)N(C)C)C(C)C)cc1 (configuration not stated) | 30.77%
24 | Cc1nc(CN2C[C@@H]3CN(C(=O)c4ccnnc4)C[C@@H]3C2=O)cs1.O=C(O)C(F)(F)F | 0.6336%
25 | CC(NC(=O)OC(C)(C)C)c1nnc(S(=O)(=O)Cc2ccccc2Cl)o1 (configuration not stated) | 10.13%
26 | CCc1cnc(N2Cc3cnc(C(C)(C)C)nc3C2)nc1 | 15.36%
27 | Cc1cc(C2CCNCC2)nc(-c2ccsc2)n1.Cl | -13.2%
28 | COC1CN(C(=O)CC(C)C)CCC(=O)N(C)c2ccccc21 (configuration not stated) | 33.11%
29 | COc1c(CNC(c2ccc(F)cc2)c2nccn2C)c(C)nn1C (configuration not stated) | -11.67%
30 | Cc1ccc(CN(Cc2nc3c(cnn3C)c(=O)[nH]2)C(C)C)s1 | -2.161%
31 | CCCC(=O)Nc1ccc2c(c1)C1(CCOCC1)CN2CCOC.O=C(O)C(F)(F)F | 15.62%
32 | O=C(O)C(F)(F)F.O=C(O)C(F)(F)F.O=C1COC2(CCN(Cc3cccnc3)CC2)CN1 | -2.798%
33 | CCOCc1cnc2n1CCN(C(=O)C1=CCCC1)C2C (configuration not stated) | -7.076%
34 | COCCN1CCC2(CC1)CC(NC(=O)CN(C)C)c1ccccc1O2.O=C(O)C(F)(F)F.O=C(O)C(F)(F)F (configuration not stated) | -9.867%
35 | Cc1nn(C)cc1CN1CCCCCC1c1ccccc1Cl (configuration not stated) | -8.916%
36 | CN(Cc1cccc(F)c1)C(=O)CS(=O)(=O)Cc1c(Cl)cccc1Cl | 25.49%
37 | Cc1cc(NCc2ccc(O)cc2)n2nc(C)cc2n1 | 21.53%
38 | COC[C@]12COC[C@H]1CN(Cc1ccc3c(c1)OCO3)C2.O=C(O)C(F)(F)F | -2.808%

Row | SMILES | Percent Effect
39 | COc1ccc(CN(Cc2ccccn2)Cc2cncn2C)cc1.O=C(O)CC(O)(CC(=O)O)C(=O)O | 72.33%
40 | Nc1cc(N2CCCC(COc3ccc(F)cc3)C2)nc(N)n1 (configuration not stated) | 0.7864%
41 | Cc1ccc(-c2nc(CNC(C)Cn3cccn3)cs2)o1 (configuration not stated) | 55.14%
42 | CSc1ccccc1C(=O)N1C[C@H]2CC[C@@H]1CN(C(=O)C1CCC1)C2 | 6.914%
43 | CC(=O)c1ccc(NC(=O)N[C@H](C(=O)O)C(C)C)cc1 | -1.764%
44 | CCOC1COC2(CCN(Cc3cccc(F)c3)CC2)C1.O=C(O)C(F)(F)F (configuration not stated) | -9.066%
45 | Cc1noc(C)c1-c1nc(C2CCCNC2)ccc1CO.Cl.Cl (configuration not stated) | 6.462%
46 | COCC(C)NCc1nc(-c2ccc(C)cc2)c(-c2ccccn2)[nH]1 (configuration not stated) | 76.34%
47 | CCN1c2ccc(-c3cncn3CC(=O)NC(C)(C)C)cc2CC1C.Cl (configuration not stated) | 85.85%
48 | Cl.Cl.Cn1cc(C(=O)NCc2cncc3c2CCN(c2ccccn2)C3)cn1 | -14.06%
49 | CN(Cc1ccccc1)C(=O)CS(=O)(=O)Cc1ccc(Cl)c(Cl)c1 | 47.42%
50 | Cc1nc(Nc2nncs2)cc(C2CCCN2C)n1 (configuration not stated) | -13.41%
51 | COc1ccc(CN(Cc2cncn2C)CC2CCCO2)cc1OC.O=C(O)CC(O)(CC(=O)O)C(=O)O (configuration not stated) | -6.379%
52 | COc1cc(CN2CCCC2)ccc1Oc1ncccc1C(F)(F)F | -12.36%
53 | Cc1ccc(CN2CCC3(CCN(c4cnn(C)c4)C3=O)C2)s1.O=C(O)C(F)(F)F (configuration not stated) | -24.12%
54 | CCCc1cc(=O)[nH]c(-n2nc(C3CC3)cc2N)n1 | 101.7%
55 | O=c1c(-c2ccnc(N3CCCC[C@@H]3CO)n2)cnc2sccn12 | -1.826%
56 | CN1CCN(C(=O)c2csnn2)c2ccccc21 | -18.09%
57 | COCCN1CCC(CNCc2c[nH]nc2C(C)(C)C)CC1 | -7.94%
